Compound activity deposited in PubChem by Broad Institute.
Compounds with a hit are over-represented: about 3% of the library has one in this group of screens.
Wnt bcat act – activators of Wnt/beta-catenin signaling | Wnt/beta-catenin reporter cell assay, activator, plate reader | AID 743398 | activation, % at 9.35 µM | 300,000 tested, 1.2% active; in the data active = activation above about 30%, passing the limit was not always enough; inconclusive = no clear call, values can overlap the other calls;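 note: 0% = neutral control wells and 100% = positive control wells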
esBAF inh – blocks esBAF chromatin remodeling in mouse ES cells; AID 602393; reporter increase, % at 12.5 µM; Bmi1-luciferase knock-in reporter, 24 h; 100% = twice the neutral-well signal; 350,000 tested, 2% active; in the data active = activation above about 40%; inconclusive = no clear call, values can overlap the other calls;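 note: 0% = median of the plate's neutral control wells and 100% = double that signal; a rise in the Bmi1 reporter signal indicates esBAF inhibition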
C2C12 statin – protects C2C12 myotubes from simvastatin toxicity; ATP luminescence, 48 h; scaled: DMSO 0, geranylgeraniol control 100; rescue of ATP level, % at 7.49 µM; 330,000 tested, 0.78% active; AID 602340;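 active = mean ATP rescue above about 67%, or every replicate alone reaching that limit, limit read from the data, passing the limit was not always enough; inconclusive = no clear call, values can overlap the other calls; inactive = mean under the limit and some replicate under it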;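 note: myotubes were challenged with 10 µM simvastatin during compound exposure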
MITF act – increases MITF-driven TRPM1 promoter luciferase signal | 300,000 tested, 0.75% active | activation, % at 12.5 µM | AID 588334 | SK-MEL-5 TRPM1-promoter luciferase, 24 h; % of positive control, neutral wells = 0;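 active = mean activation of at least 80% with every replicate also reaching 80%; inconclusive = mean reaches 80% but some replicate falls short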;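 note: 0% = neutral control wells and 100% = parthenolide positive control wells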
Active calls of the source: *; ? = inconclusive; . = not tested or not shown.

SMILES	Wnt bcat act	esBAF inh	C2C12 statin	MITF act
COCC#Cc1ccc2c(c1)O[C@H](CN(C)Cc1ccccc1F)[C@@H](C)CN([C@H](C)CO)S2(=O)=O	.	-2	-32	.
Cc1cccc(NC(=O)c2ccc(S(=O)(=O)NCc3ccco3)cc2)n1	-1	56*	-3	49
CC(=O)c1cccc(Nc2nc(N3CCOCC3)nc(N3CCOCC3)n2)c1	0	-3	-7	18
CC(=O)c1ccc(N(C(=O)c2ccco2)C(C(=O)NC2CCCC2)c2cccs2)cc1 (centres undefined)	1	11	37	.
O=C1/C(=C\c2ccco2)CCC/C1=C\c1ccco1	.	77*	13	44
Cc1cccc(Oc2coc3cc(O)ccc3c2=O)c1	9	59*	3	.
CCNC(=O)Nc1ccc2c(c1)C(=O)N(C)[C@@H]1CC[C@@H](CC(=O)NCc3cccc(F)c3)O[C@@H]1CO2	.	3	30	.
C[C@@H]1CCCCO[C@@H](CN(C)S(=O)(=O)c2ccccc2)[C@H](C)CN([C@H](C)CO)C(=O)c2cc(NS(=O)(=O)c3ccc(F)cc3)ccc2O1	.	11	.	.
CCOC(=O)c1cc(-c2ccccc2)sc1N	.	.	.	61
COc1ccccc1NC(=O)N1C[C@@H]2[C@H](c3ccccc31)[C@@H](CO)N2C(C)=O	.	1	-7	.
C[C@@H]1CN([C@H](C)CO)C(=O)c2cc(NC(=O)C3CCCCC3)ccc2O[C@@H]1CN(C)Cc1ccc(Cl)c(Cl)c1	.	2	2	.
O=C(CC(Nc1ccc(Cl)cc1)C(=O)O)c1ccccc1 (centres undefined)	47*	.	.	73
O=C(C[C@@H]1CC[C@H]2[C@@H](COC[C@H](O)CN2C(=O)Nc2ccc(F)cc2)O1)NCCCN1CCOCC1	.	2	-21	.
COC(=O)c1ccccc1NC(=O)c1ccccc1OC	-2	-10	124*	13
O=C(COC(=O)c1ccc(O)cc1O)Nc1ccc2c(c1)OCCO2	-3	83*	6	92*
O=[N+]([O-])c1ccccc1N/N=C/c1ccccc1	14	44*	14	.
CNc1ncc(C(=O)c2ccc(Cl)cc2)s1	.	36	9	.
Cc1nn(-c2ccccc2)c(C)c1C(=O)OCC(=O)Nc1ccccc1F	44*	36	5	100*
CCCOc1ccc(-c2csc(N)n2)cc1[N+](=O)[O-]	-2	.	.	99*
Cc1cc(C(=O)Nc2cccc3cccnc23)ccc1[N+](=O)[O-]	8	49*	27	5
CC1CN/C(=C\C(=O)c2ccccc2)C(=O)N1 (centres undefined)	.	12	117*	61
CN1CCN(S(=O)(=O)c2ccc(NN)nc2)CC1	57*	-7	-2	-2
NC(=O)c1cc(-c2csc(NCCc3ccccc3)n2)ccc1O	3	6	28	18
COC(=O)C1=C(CSCc2ccco2)NC(=O)NC1c1cc(C)ccc1C (centres undefined)	-1	-3	134*	.
Oc1cc(Nc2ccccc2)cc2cccnc12	80*	10	-11	-57
SMILES	Wnt bcat act	esBAF inh	C2C12 statin	MITF act
COc1ccc(CN(C)C[C@H]2OCCCC[C@H](C)Oc3ccc(NC(=O)c4ccncc4)cc3C(=O)N([C@H](C)CO)C[C@H]2C)cc1	.	-3	.	.
C[C@@H]1CN([C@H](C)CO)C(=O)c2cc(NC(=O)Cc3ccccc3)ccc2O[C@@H](C)CCCCO[C@H]1CN(C)Cc1ccc(Cl)c(Cl)c1	.	3	-16	.
Cc1ccc(OCCOc2cccc(Br)c2)c([N+](=O)[O-])n1	.	.	.	103*
c1ccc(C(Cc2nc(-c3ccccn3)no2)c2ccccc2)cc1	.	29	33	40
O=C(/C=C/Nc1ccc(F)c(F)c1)c1ccc(Br)cc1	12	.	.	66
Cc1cccc(OCC(=O)Nc2cccc(O)c2)c1	34*	23	3	.
C[C@@H](C(=O)Nc1ccc2c(c1)OCCO2)n1nnc2ccccc2c1=O	24	57*	-2	101*
COc1ccc(S(=O)(=O)Nc2cccc3c2O[C@H](CN(C)Cc2ccncc2)[C@H](C)CN([C@H](C)CO)C3=O)cc1	.	10	-1	.
Cc1ccc(CNC(=O)NCc2ccccc2)cc1	7	.	.	13
Cc1ccsc1C(=O)Nc1ccc(OCc2ccccc2)cc1	17	54*	-31	55
Cc1cc(C)c(C#N)c(N2CCSCC2)n1	62*	-8	0	14
